Screening results deposited in PubChem BioAssay by National Center for Advancing Translational Sciences (NCATS).
The list is not random: actives were taken first. Their share in the collection is about 3.4%.
KAT2A inh = qHTS Assay for Inhibitors of GCN5L2; Histone acetyltransferase KAT2A (Homo sapiens), Q92830; GCN5L2 HAT assay, ThioGlo1 CoA-SH fluorescence; Potency, µM (titrated, usually from 58.9 µM), inactives show top-dose activity change, negative = inhibition, most hits filed as inhibitors; 390,000 tested, 0.21% active; also: % is scaled to controls: 0 for no effect and ±100 for the full control effect
Target sequence (Q92830 whole entry, looked up): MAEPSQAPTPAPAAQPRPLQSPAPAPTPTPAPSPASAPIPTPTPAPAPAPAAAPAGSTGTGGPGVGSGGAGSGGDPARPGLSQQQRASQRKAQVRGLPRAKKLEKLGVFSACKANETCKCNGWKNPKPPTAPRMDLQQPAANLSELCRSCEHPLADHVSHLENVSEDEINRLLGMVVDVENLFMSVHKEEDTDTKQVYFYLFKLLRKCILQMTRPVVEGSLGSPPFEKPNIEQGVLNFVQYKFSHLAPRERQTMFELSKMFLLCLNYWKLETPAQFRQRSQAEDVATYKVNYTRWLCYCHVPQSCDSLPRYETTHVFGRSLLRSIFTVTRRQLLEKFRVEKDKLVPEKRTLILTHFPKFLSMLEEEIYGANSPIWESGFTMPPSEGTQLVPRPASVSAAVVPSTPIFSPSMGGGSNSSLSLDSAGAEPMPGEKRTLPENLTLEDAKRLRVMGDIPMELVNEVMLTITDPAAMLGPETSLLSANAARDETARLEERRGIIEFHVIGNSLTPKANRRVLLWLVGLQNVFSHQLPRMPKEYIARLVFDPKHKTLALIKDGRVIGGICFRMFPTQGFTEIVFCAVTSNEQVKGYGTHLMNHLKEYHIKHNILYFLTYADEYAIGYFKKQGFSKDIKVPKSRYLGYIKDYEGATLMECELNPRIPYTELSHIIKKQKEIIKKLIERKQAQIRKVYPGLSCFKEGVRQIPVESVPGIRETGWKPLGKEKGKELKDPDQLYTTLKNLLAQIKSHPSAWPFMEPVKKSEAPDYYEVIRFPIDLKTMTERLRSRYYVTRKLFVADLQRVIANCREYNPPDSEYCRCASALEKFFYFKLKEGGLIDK
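ThioGlo1-coupled HAT assay: 20nM GCN5L2, 70uM acetyl-CoA, 75uM H3(1-25) peptide, pH 7.5. Fluorescence read at 340/540nm at start and after 20 min at room temperature.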
PLK1 PBD block = qHTS for Inhibitors of PLK1-PDB (polo-like kinase 1 - polo-box domain): Primary Screen; Serine/threonine-protein kinase PLK1 (Homo sapiens), P53350; Plk1 PBD binding of FITC phosphopeptide, fluorescence polarization; Potency, µM, inactives show max response, negative = inhibition, usual class: inhibitors; 360,000 tested, 2.8% active; AID 720504, 2013; also: series mostly up to about 57 µM; % is scaled to controls: 0 for no effect and ±100 for the full control effect; nearly all actives have a fitted effect of over 65% in size
Mito fusion act = qHTS Assay for Small Molecule Inhibitors of Mitochondrial Division or Activators of Mitochondrial Fusion | 320,000 tested, 0.23% active | Potency, µM (doses to about 46.1 µM), for the others: top-dose growth rescue (activation), most hits filed as activators | S. cerevisiae fusion-defective mutant growth rescue, CellTiterGlo 48 h; also: % of control where 0% means no effect; nearly all actives have a fitted effect of over 45% in size
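Yeast fusion mutant, YPEG (non-fermentable carbon), compound, 48 h at 37C non-permissive; CellTiterGlo added, 10 min RT, luminescence read. Rescued growth = division inhibition.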
GLS inh = qHTS for Inhibitors of Glutaminase (GLS); Glutaminase kidney isoform, mitochondrial (Homo sapiens), O94925; GLS enzymatic activity, qHTS titration; Potency, µM (top dose mostly 45.5 µM), for inactives: at the highest dose activity change, negative = inhibition, most hits filed as inhibitors; 410,000 tested, 0.21% active; also: % is scaled to controls: 0 for no effect and ±100 for the full control effect
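Enzyme dispensed in phosphate buffer (45 mM, pH 8.2, 0.02% Tween-20), compounds pinned in, then 1 mM L-glutamine solution and the glutamate oxidase–HRP–Amplex Red mix added; fluorescence read immediately and again after 30 min at room temperature.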
PKM2 activator = qHTS Assay for Activators of Human Muscle isoform 2 Pyruvate Kinase. Pyruvate kinase PKM (Homo sapiens), P14618. Potency, µM (series often up to 57.5 µM), without a hit: at the top dose activation, actives largely listed as activators. 260,000 tested, 0.34% active. AID 1631, 2009. purified PKM2, Kinase-Glo ATP luminescence, activation; response scale: 0% is enzyme alone, no compound; also: % is scaled to controls: 0 for no effect and ±100 for the full control effect; nearly all actives have a fitted effect of over 55% in size
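ATP formation by purified human PK-M2, quantified via coupled luciferase luminescence after 1 h at room temperature with 0.1 mM ADP and 0.5 mM PEP final.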
VDR inh = Inhibitors of the vitamin D receptor (VDR): qHTS | Vitamin D3 receptor (Homo sapiens), P11473 | Potency, µM, for the others: max response, negative = inhibition, most hits filed as inhibitors | 400,000 tested, 0.93% active | VDR-SRC2-3 peptide fluorescence polarization, 2 h; also: % is scaled to controls: 0 for no effect and ±100 for the full control effect
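Two reagent solutions held at 4 deg C in the dark were dispensed, compounds pinned at 23 nl, and the mixture incubated 2 h at room temperature. Read-out: fluorescence polarization of VDR–SRC2-3 peptide binding.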
* = called active by the depositor; ? = inconclusive; nt = not tested or not shown; [ ] = dose if it differs, or a comment. Calls follow the shape of the dose curve; as a rule, active = well fitted curve in the direction sought with a large enough effect; inconclusive = small, poorly fitted or top-dose-only effect, or another doubt; inactive = no such curve, though single readings can be large; an effect the other way counts as inactive or inconclusive. Potency is read from the fitted curve at half-maximal effect.

SMILES | KAT2A inh | PLK1 PBD block | Mito fusion act | GLS inh | PKM2 activator | VDR inh
O=C1NC2c3c(I)sc(I)c3C(=O)C2O1 (stereo unspecified) | nt | ? | nt | 7.8% | nt | -20.1%
COc1ccc(N2C(=O)CS(=O)(=O)C23C(=O)N(Cc2ccc(F)cc2)c2ccc(C)cc23)cc1 (stereo unspecified) | 6.7% | nt | nt | -2.9% | nt | 17.7%
O=C(COc1ccc(Br)cc1Cl)NC(=S)Nc1ccccn1 | -29.0% | -13.1% | -3.2% | 20.9% | 1.3% | -18.7%
O=C(CNc1ccccc1)N/N=C/c1ccc2c(c1)OCO2 | -7.4% | 23.8µM* | -2.4% | 86.7% | -9.4% | -20.8%
CC1(CC(=O)N/N=C/c2ccc(-c3ccc(Cl)cc3)o2)OCCO1 | -3.0% | -5.5% | 6.8% | 11.4% | -9.6% | -9.7%
COc1ccc(C(=O)N2CCCC(N3CCN(c4ccccc4F)CC3)C2)c(OC)n1 (stereo unspecified) | -26.9% | 29.9µM* | 1.9% | 30.0% | nt | ?
CCCCC1(Br)C(=O)N(c2ccccc2)N(c2ccccc2)C1=O | -27.2% | ? | 3.7% | 43.2% | nt | 70.8µM*
O=C1NC(=S)N/C1=C\c1ccc(N2CCOCC2)cc1 | 0.8% | 3.77µM* | 5.3% | -16.2% | 9.5% | ?
COc1ccc(S(=O)(=O)Cc2ccc(C(=O)NC(C)C)o2)cc1 | 0.4% | 21.2µM* | -2.4% | 5.7% | 5.7% | ?
CCOC(=O)C1(C)CCCN1C(=O)c1sccc1C (stereo unspecified) | nt | -10.0% | nt | 5.9% | nt | nt
NC(=O)c1ccc(-c2nnc(Nc3ccc(S(N)(=O)=O)cc3)c3ccccc23)cc1 | -3.8% | 5.7% | -6.7% | 2.3% | nt | -7.8%
CC1(C)CC(NNCCC#N)=CC(=[N+]2CCCC2)C1 | -12.4% | 23.8µM* | 1.9% | -3.2% | -0.3% | 0.1%
O=C(CSc1nnc(-c2cccnc2)n1Cc1ccco1)NCc1ccc2c(c1)OCO2 | 1.8% | -3.3% | 5.0% | 1.5% | 4.9% | 5.3%
O=C(OCC(=O)N1CCCc2ccccc21)c1ccccc1NCCO | -2.2% | 1.2% | -1.5% | -10.9% | nt | -3.4%
O=C(COC(=O)CCNS(=O)(=O)c1ccccc1)NNC(=O)c1ccccc1 | -1.4% | -17.1% | -3.6% | 8.5% | nt | -3.4%
COc1ccc([C@@H]2CC=C(C(=O)O)[C@H](c3ccc(C(C)(C)C)cc3)N2S(=O)(=O)c2ccc(C)cc2)cc1OC | -5.6% | 0.1% | nt | 0.1% | nt | 14.1%
O=c1[nH]c(/C=C\c2cccnc2)c([N+](=O)[O-])c(=O)[nH]1 | -13.3% | 26.7µM* | -19.5% | 2.6% | -10.8% | -11.0%
Cc1c(Cl)cccc1NC(=O)Cn1cccc1 | -6.0% | -8.2% | -1.1% | -4.2% | -2.5% | 4.6%
COCCOc1ccc(C(F)(F)F)cc1NC(=O)c1ccc(C(F)(F)F)cc1 | -4.6% | -8.3% | ? | 4.9% | 11.3% | 5.8%
Fc1ccc(Nc2ccnc(-c3ccccc3C(F)(F)F)n2)cc1 | ? | nt | nt | nt | nt | 44.7µM*
Cc1c(C(=O)NC(C)CCc2ccccc2)cccc1[N+](=O)[O-] (stereo unspecified) | -15.0% | 11.9µM* | 2.8% | -4.5% | -0.8% | -4.7%
Cc1nnc(N(C(=O)c2cnccn2)c2ccccc2)s1 | 0.4% | 10.6µM* | -2.1% | -25.6% | -0.3% | -4.7%
COc1cc(C(=S)N2CCOCC2)cc(OC)c1OC(=O)c1ccccc1[N+](=O)[O-] | -2.9% | -16.3% | 0.9% | 9.5% | 0.6%[11.5 µM] | -10.4%
CC(=O)C1=C(C)NC(SCC(=O)c2ccccc2)=C(C#N)C1c1ccco1 (stereo unspecified) | -11.0% | nt | ? | nt | 3.2% | nt
CC1(C)CC(=O)C2=C(C1)NC1=C(C(=O)c3ccccc31)C2c1ccc(Cl)cc1 (stereo unspecified) | -6.0% | -10.2% | 12.4% | -2.2% | 10.4% | -21.4%
SMILES | KAT2A inh | PLK1 PBD block | Mito fusion act | GLS inh | PKM2 activator | VDR inh
COc1cccc(C=C2Cc3ccccc3C2=O)c1 | nt | -2.5% | nt | 9.1% | nt | nt
CCOC(=O)c1sc(N)c(C(=O)OCC)c1C | 1.2% | -14.7% | 1.9% | -3.5% | 1.7% | 0.8%
CC[C@@H]1C(c2cccc(C)c2)=NN(c2ccc(Br)cc2)[C@H]1C(=O)N1CCOC1=O | ? | nt | nt | nt | nt | -1.8%
O=C(O)Cc1sc(Nc2cccc3ccccc23)nc1-c1ccc(Cl)cc1 | -3.9% | 26.7µM* | -26.6% | ? | nt | -1.9%
Clc1ccccc1OCCNc1nc(NCC2CC2)nc2ccsc12 | nt | -2.3% | nt | -1.3% | nt | nt
Cc1cc2nc3c(=O)[nH]c(=O)[nH]c3nc2c([N+](=O)[O-])c1N | ? | 13.4µM* | 5.5% | 20.2% | ? | -23.8%
COC(=O)Oc1nsnc1N1CCOCC1 | -21.6% | 2.67µM* | 5.3% | -22.4% | -14.7% | -90.7%
Cc1ccc(C(=O)Nc2cc3c(cc2N2CCCCC2)n(C)c(=O)n3C)cc1 | -4.0% | -15.9% | ? | -3.2% | nt | -9.1%
Cc1nn2cc(-c3ncc(C(F)(F)F)cc3Cl)cnc2c1Br | -1.9% | 23.8µM* | 2.6% | 0.3% | -2.1% | -11.8%
Cc1cc(C)c2c(=O)n(CC(=O)Nc3ccc(Br)c(C)c3)sc2n1 | ? | 2.99µM* | -25.0% | -17.9% | ? | ?
COc1ccc(C(=O)Cc2cc(OC)c(OC)cc2[N+](=O)[O-])c(OC)c1 | -2.6% | -0.5% | -1.5% | 11.2µM* | -12.8% | -2.1%
O=C(CN1C(=O)/C(=C2/SC(=S)N(CCS(=O)(=O)O)C2=O)c2ccccc21)Nc1cccc(Br)c1 | ? | 26.7µM* | nt | -16.5% | nt | ?
COC(=O)c1c(NC(=O)C2CC2)sc(C(=O)Nc2ccccc2)c1C | 3.9% | 26.7µM* | 10.9% | 1.2% | 0.4% | -10.7%
Cc1c(Cl)cccc1Nc1nc(N)nc(CSc2nc3ccccc3s2)n1 | -16.8% | -6.0% | 8.91µM* | 2.3% | 6.3% | -2.8%
Cc1ccc(C(C)NC(=O)c2cccnc2)cc1 (stereo unspecified) | nt | -7.3% | nt | -4.5% | nt | 1.7%
Cc1cc(C)c(NC(=O)Cn2c(=O)n(Cc3ccc(C(=O)NCc4ccco4)cc3)c(=O)c3sccc32)c(C)c1 | ? | nt | nt | -26.1% | nt | 15.8%
COc1cc(OC)c(Cl)cc1N | -7.7% | 6.7µM* | 0.5% | ? | 0.8% | -28.6%
Cn1ncc(S(=O)(=O)Cc2ccccc2)c(Br)c1=O | -20.3% | nt | -91.8% | nt | nt | ?
